# Measurements reported in ChEMBL document CHEMBL3988442, “University of Dundee, Small-Polar-MMV Screening Library” (2021).
# About 440 (0.52%) of roughly 85,000 compounds showed an effect of 50% or more. The sample holds strong results, similar compounds and a random draw of the others, so the mix is not that of the screen.
# Test: In vitro enzyme assay to detect hydrolysis of chlorophenol red-beta-D-[…] directly proportional to the number of Toxoplasma stably expressing beta-galactosidase
# Type: functional, organism-based, Toxoplasma gondii
# Design: scale not given: in the data most compounds retested in dose-response had high values
SMILES,Percent Effect (50 µM),Percent Effect (10 µM)
Cc1ccc(CNC(=O)c2cc(C)n(C)n2)o1,,75.49%
C=C/C=c1\c(=C/C)oc2c(NCc3ccccc3)ncnc12,,26.91%
Fc1ccc(CN2CCCC2Cn2cncn2)c2ncccc12 (stereo not given),,-4.806%
Cn1ncc2c(N3CCC3)nc(-c3ccncc3)nc21,,-3.528%
CC(C)OCCN1CCN(C(=O)c2cc[nH]n2)CC1,-2.714%,
CC(NS(=O)(=O)N(C)C)c1ccccc1 (stereo not given),-35.13%,
CCOC(=O)NCc1nn(CCN2CCCC2)c(=O)c2ccccc12,,7.365%
OC1CCN(c2ccnc(NCCc3ccccc3Cl)n2)CC1,,-8.745%
C=C(Br)CN1CCN(CCNC(=O)C2CCC2)CC1,-27.84%,
CC(C)(C)CC1CCCN1S(N)(=O)=O (stereo not given),-15.84%,
Cc1c(C(=O)NC(C)C)nnn1Cc1ccccc1,17.24%,
CCN(Cc1nonc1C)C(=O)Cn1nc(C(F)(F)F)cc1C,,32.79%
COc1ccc2[nH]c(N3CCOCC3)nc2c1,4.618%,
O=C(COc1ccc(F)cc1)Nc1ccon1,-3.156%,
O=C(CC1CCCC1)NCCc1noc(CO)n1,66.39%,
O=C(NCCN1CCOCC1)c1ccc(-n2ccc3ccccc32)s1,,-1.22%
Cc1cc(CN2CCCC2)cc(Oc2ccc3c(c2)CC(CN)O3)c1 (stereo not given),,-8.923%
COc1cc(Cl)ccc1CN,12.35%,
COCc1ccccc1C(=O)N1CCCC(O)C1 (stereo not given),58.79%,
CSCc1ccc(C(=O)N2CC(CC(N)=O)C2)cc1,-6.52%,

SMILES,Percent Effect (50 µM),Percent Effect (10 µM)
Nc1ccn(-c2ccc(C(F)(F)F)cn2)n1,9.315%,
CC(C)(C)c1cc(NC(=O)CN2CCC(O)CC2)on1,-5.429%,
COc1cccc(CNCC2CCOC2)c1 (stereo not given),52.55%,
OC1(Cc2ccccc2F)CCNC1 (stereo not given),78.69%,
O=C(NCc1n[nH]c(=O)[nH]1)C1COc2ccccc21 (stereo not given),-1.703%,
CC(C)C(NC(=O)c1ccco1)C(=O)N1CCOCC1 (stereo not given),-3.141%,
Cc1ccc(F)c(S(=O)(=O)NC[C@@H]2CCNC[C@H]2O)c1,0.2013%,
COc1c(CNCCS(C)(=O)=O)c(C)nn1C,3.832%,
C1CC(OC2CCOC2)CCN1 (stereo not given),3.071%,
CCNC(=O)CNc1nccc(OC)n1,5.07%,
O=C(NC1CCCC1)c1cnccn1,54.91%,
Cc1ccc(CN(CCCn2ccnc2)Cc2cc(F)ccc2F)s1.O=C(O)CC(O)(CC(=O)O)C(=O)O,,64.14%
CCOC1CCCN(C(=O)c2ccc(C)[nH]c2=O)C1 (stereo not given),1.701%,
CCc1cc(N[C@@H]2C[C@H]3CC[C@@H]2C3)n2nccc2n1,,9.168%
O=C(CC1CSCCN1)NCCc1ccc(F)cc1F (stereo not given),0.8144%,
CCNC(=O)CN1CCN(Cc2cccnc2N)CC1,3.908%,
COCCN(CC(=O)N(C)C)c1ncccn1,1.212%,
COc1ccc(C2CCCN2c2nnc(C)s2)c(OC)c1 (stereo not given),,0.194%
NCCc1n[nH]c(=O)n1-c1ccc2c(c1)OCO2,-0.07643%,
Cc1cc(C(=O)Nc2cnn(C)c2)on1,0.4555%,

SMILES,Percent Effect (50 µM),Percent Effect (10 µM)
CCCn1cc(-c2ccnc(NC3CCc4ccccc4C3)n2)c(C)n1 (stereo not given),,39.11%
CS(=O)(=O)Nc1nn(Cc2ccc(F)cc2)cc1Br,,62.42%
CC(C)CC(=O)N1CC[C@H]2N(C)CC[C@@]2(C(=O)Nc2cccnc2)CC1.O=C(O)C(F)(F)F.O=C(O)C(F)(F)F,,6.738%
CCCc1nc(N2CCCC(C)C2)c2c(n1)c(C)nn2CC (stereo not given),,19%
COc1c(CNC2(c3noc(C)n3)CCC2)c(C)nn1C.Cl,,55.08%
O=C(CN1CCn2ccnc2C1)NC1CCS(=O)(=O)C1 (stereo not given),6.953%,
CCc1nc(NCc2ccccn2)c2c(n1)c(C)nn2C,,20.03%
CC(C)C(=O)N1CC[C@H]2N(C)CC[C@@]2(C(=O)Nc2ccccc2)CC1,,-18.9%
CC(C(=O)N1CCCC1)N1CCN(c2nc[nH]n2)CC1 (stereo not given),16.6%,
NCc1cccc(OCc2ccccn2)c1,-1.325%,
CNC(=O)CCSc1ccc2c(c1)OCCO2,0.7135%,
Cc1nnc2n1CCC(NC(=O)c1cnccn1)CC2 (stereo not given),2.489%,
CC(C)Sc1ccccc1NS(=O)(=O)N(C)C,99.92%,
O=C(Nc1cccc(F)c1)C1CCCN1 (stereo not given),7.876%,
CS(=O)(=O)Nc1ccccc1CNC(=O)c1ccoc1,97.49%,
CNCC1CCN(C(=O)Nc2ccccc2)CC1,-5.234%,
CCS(=O)(=O)CCC(=O)Nc1cccc(F)c1,5.162%,
CCC1=NC(SCC(=O)c2ccccc2)c2cc(CC)sc2N1 (stereo not given),,88.55%
Cc1ccc(C(=O)Nc2c(C(=O)N(C)C)nn(C)c2C)cc1C,,61.35%
CS(=O)(=O)N1CCC(CN)C1 (stereo not given),0.02635%,
